According to ChEMBL document CHEMBL3988442, “University of Dundee, Small-Polar-MMV Screening Library” (2021):
Out of some 48,000 compounds screened, about 13,000 (27%) showed an effect of 50% or more. The list shows a part of the results.

System: Wolbachia pipientis
Assay: Anti-Wolbachia Cell-Based Screen
Format: functional
Parameters: scale not given: in the data most compounds retested in dose-response had high values
Conditions: 5 µM

Row | Compound | Percent Effect [%]
1 | CCS(=O)(=O)CC(=O)Nc1c(C)cnn1Cc1cc(F)ccc1F | -26.81
2 | COCCC(=O)N1Cc2nc3c(C)c(-c4cccs4)nn3c(O)c2C1 | 108.4
3 | O=C(c1cnc(Nc2ccccc2)nc1)N1CCCC2(CCNC2)C1 (stereo not given) | -3.033
4 | CN1CCCN(C(=O)c2nc3c(n2C)CCN(c2ncccn2)C3)CC1 | 6.305
5 | Cn1nc(C2CC2)c2c1NC(=O)CC2c1ccc(CN2CCCCC2)s1 (stereo not given) | -3.758
6 | COCCN(CC1CCCN(C2Cc3ccccc3C2)C1)C(=O)CSC (stereo not given) | -15.09
7 | Cc1noc(C(C)N2CCN(c3ncnc4sccc34)CC2)n1 (stereo not given) | -36.26
8 | CCCN1CCC(Cc2nn3c(C(C)C)nnc3s2)CC1 | -24.84
9 | CC(C)c1cc(CNC(=O)N2CCC(Cc3cnn(C)c3)C2)on1 (stereo not given) | 2.959
10 | CN(CC(=O)Nc1ccccc1)C(=O)CN(C)c1ccc(Cl)cn1 | -3.187
11 | Cc1nsc(C(=O)N2CCc3ccccc3C2)n1 | 14.75
12 | Cc1noc(C)c1CN1CC[C@H](OCC2CC2)[C@@H](Cc2ccccc2)C1 | -6.774
13 | COCc1ncn2c1CN(C(=O)Nc1cccc(OC)c1)CC2 | 106.3
14 | CC1CCN(S(=O)(=O)NCc2ccccc2Cn2cncn2)CC1 | 5.954
15 | CC(C)CN1CC(c2nc(-c3cccc(F)c3)c[nH]2)CC1=O (stereo not given) | -7.334
16 | COCC1N(C(=O)Nc2ccccc2)[C@H]2CC[C@]1(O)CC2 (stereo not given in full) | 103.1
17 | Cc1nc(C)c(C(=O)NCCNC(=O)Cc2ccccc2)s1 | 4.586
18 | O=C(CCN1CCCO1)N1CC[C@@H](CNC(=O)N2CCCC2)[C@H](O)C1 | 5.965
19 | CC(C)SCCn1ccc2[nH]c(=O)c(C#N)cc2c1=O | -14.16
20 | COc1ccccc1NC(=O)NCC(O)c1ccc(F)cc1F (stereo not given) | 114.6
21 | COCCN(CCOC)C(=O)c1sc(C)nc1C | -9.667
22 | CCC(=O)NCc1cc(Br)c(OC)c(OC)c1 | -2.986
23 | CC(C)(C)NC(=O)[C@@H]1CNC[C@]12Cc1ccccc1C(=O)N2 | 114.2
24 | O=C(C1CCCCC1)N1CCC(n2nc(-c3ccco3)ccc2=O)CC1 | 79.69
25 | CNc1ncc(C(=O)N2CCC3(CC2)Nc2ccccc2NC3=O)cn1 | -19.06

Row | Compound | Percent Effect [%]
26 | CC(C)Nc1nc2c(cc1C(=O)NCC1CC1)CCN(S(C)(=O)=O)CC2.O=C(O)C(F)(F)F | 8.623
27 | Cc1ccc(C(=O)N2CCCC(c3nncn3C)C2)c(C)c1 (stereo not given) | 142.4
28 | COC(=O)C(NC(=O)CCc1ccco1)c1cc(F)ccc1F (stereo not given) | 117.5
29 | Fc1cnc(N2CC[C@@H]3O[C@@H](COCc4ccccn4)CC[C@@H]32)nc1.O=C(O)C(F)(F)F.O=C(O)C(F)(F)F | -20.87
30 | CC1=N[C@@]2(CC[C@@H]3CN(S(=O)(=O)C4CC4)C[C@@H]32)C(=O)N1CC(C)C | 6.738
31 | Cc1n[nH]cc1CNc1ccc2c(c1)N(C(=O)OC(C)(C)C)CCC2 | -11.3
32 | Cc1cnc(N2C[C@@H]3CN(Cc4ccco4)CCC[C@]3(C(=O)O)C2)nc1.O=C(O)C(F)(F)F | 5.679
33 | CCCNC(=O)C(C)Nc1ccc(OCC)cc1 (stereo not given) [PROPETAMIDE] | -10.93
34 | COC(=O)N1CCCC(C(=O)N(C)C)C1 (stereo not given) | 5.213
35 | O=C(COc1cc(Cl)cc(Cl)c1)NCc1nncn1C1CC1 | 2.768
36 | NS(=O)(=O)c1ccc(C(=O)N2CCCC2c2ccccc2)o1 (stereo not given) | 114.9
37 | CC(C)CC(=O)N1CC(=O)N(CCc2ccccc2)CC(O)C1 (stereo not given) | 118.7
38 | CC(O)(CNC(=O)c1cccnc1-n1cccn1)c1ccco1 (stereo not given) | 109
39 | CN(Cc1ccccn1)C(=O)[C@H]1CO[C@H]2CCN(CC3CC3)C[C@H]2C1.O=C(O)C(F)(F)F.O=C(O)C(F)(F)F | 99.36
40 | CC1=C[C@@H](CNS(C)(=O)=O)[C@H](C(C)C)C[C@H]1CC(=O)NCCN(C)C | 5.044
41 | OCCN1CCN(CC(O)c2cc(Cl)ccc2Cl)CC1 (stereo not given) | -2.66
42 | COc1cccn(CC(=O)N(C)Cc2ccoc2)c1=O | -6.863
43 | CC(C)Nc1ncnc2c1CCN(C(=O)NCc1cccnc1)CC2.O=C(O)C(F)(F)F | -1.871
44 | CC1CCCCN1Cc1nc(Cc2ccccc2)no1 (stereo not given) | -14.27
45 | Fc1cccc(-n2cc(CN3CCCCC3CCn3ccnc3)cn2)c1 (stereo not given) | -14.22
46 | COc1ccccc1OC(C)CNC(=O)c1cnc[nH]1 (stereo not given) | 110.3
47 | Cc1ccc(C(=O)Nc2cnn(CC(=O)NC3CCCC3)c2)c(=O)[nH]1 | -2.747
48 | CN1[C@H](CN2CCCC2)C[C@@H]2CN(C(=O)c3ccsc3)CC[C@@H]21 | 81.43
49 | CC(NC(=O)c1ccoc1)c1ccc2c(c1)CCC(=O)N2 (stereo not given) | 97.13
50 | Cc1cc(C)c(CNC(=O)NCC(O)c2cccc(F)c2)c(=O)[nH]1 (stereo not given) | 0.6677

Row | Compound | Percent Effect [%]
51 | CCc1noc(C)c1C(=O)N1CCCN(Cc2cscn2)CC1 | 149
52 | CNC(=O)[C@@H]1C[C@H]2CN(C(=O)c3ccco3)C[C@H]2N1C.O=C(O)C(F)(F)F | -16.64
53 | CC(C)N(C)S(=O)(=O)N(C)Cc1cnn(Cc2ccccc2)c1 | -14.36
54 | N#Cc1cccc(C(=O)N2CCc3ncc(Cn4cccn4)n3CC2)c1 | -16.45
55 | Cn1ccc(CN2CCCC23CCN(Cc2nccn2C)CC3)n1.O=C(O)C(F)(F)F.O=C(O)C(F)(F)F | 97.85
56 | COc1ccc(CN(C)[C@@H]2CN(C(=O)c3ccccc3)C[C@H]2O)cc1 | 114.6
57 | c1ccc(OCCN2CCC(c3nnc(-c4cccnc4)o3)CC2)cc1 | 108.1
58 | Cc1nc(CN2Cc3nccn3CC(CN3CCOCC3)C2)cs1.O=C(O)C(F)(F)F.O=C(O)C(F)(F)F (stereo not given) | -3.569
59 | Cc1cccc(CCC(=O)N2CCOCC2c2c(C)n[nH]c2C)c1 (stereo not given) | 9.952
60 | COC(=O)N1CCc2ccccc2C1C(=O)NCc1ccccn1 (stereo not given) | -3.953
61 | CC(C)C(=O)N1CCOC[C@H](Oc2ccc(C(F)(F)F)cc2)C1 | -12.72
62 | N#Cc1ccc(S(=O)(=O)N2CC(CC(=O)O)c3ccccc32)cc1 (stereo not given) | -12.53
63 | CCNC(=O)[C@@H]1C[C@H](N)CN1C(=O)c1cccc(CCC(C)(C)O)c1 | 102.7
64 | CNC(=O)C1CCCN(C(=O)NCCC2Cc3ccccc3C2)C1 (stereo not given) | -25.4
65 | CC1(C)OCC2(CO1)CN(C(=O)c1ccccc1Br)C2 | -7.61
66 | O=C(c1scc2c1OCCO2)N1CCOC(Cc2cccc(F)c2)C1 (stereo not given) | -18.9
67 | Cc1nn(C)c(C)c1C1COCCN1C(=O)c1cc(F)ccc1F (stereo not given) | 96.87
68 | O=C1COC[C@H]([C@H](O)c2ccc(NC(=O)c3ccco3)cc2)N1 | -8.877
69 | Cc1nc(CN2CCN(C(=O)c3cc(C4CC4)on3)CC2)cs1 | -4.93
70 | CCc1nsc(N2CCN(CC(=O)Nc3c(C)n[nH]c3C)CC2)n1 | -25.55
71 | CC(=O)N1C[C@H]2CCCN(c3ncc(C)cn3)[C@H]2C1 | 4.198
72 | Cc1ccc(C(=O)N2CCC3(CC2)CC(c2ccccc2)C(=O)N3)o1 (stereo not given) | -4.481
73 | CN1CCN(C[C@H]2CC[C@@H](Cc3ccc4c(c3)OCO4)O2)CC1 | 5.044
74 | C1CC(CN2C[C@H]3CC[C@@H]2CN(Cc2noc(C4CCCC4)n2)C3)C1 | -8.86
75 | Cc1nc(CC(=O)N2c3ccccc3OCC2C)cs1 (stereo not given) | -16.16

Row | Compound | Percent Effect [%]
76 | CNC(=O)c1cnc(/C=C/c2ccc(O)c(OC)c2)s1 | 0.2416
77 | CN(C)[C@@H]1CCN(S(=O)(=O)c2cn(C)cn2)[C@H]1Cc1cccnc1.O=C(O)C(F)(F)F.O=C(O)C(F)(F)F.O=C(O)C(F)(F)F | 0.7375
78 | CCn1cc(CN2CCCN(C(=O)c3ccco3)CC2)cn1 | 139.7
79 | CCC1=N[C@@]2(CC[C@@H]3CN(Cc4ccccc4C)C[C@@H]32)C(=O)N1C.O=C(O)C(F)(F)F | 114.6
80 | Cc1ccsc1-c1cc(C(=O)O)cc(S(=O)(=O)NCc2ccccn2)c1 | -12.11
81 | CN(Cc1cccc(OC(F)(F)F)c1)C(=O)c1ccncc1F | 3.384
82 | Cc1csc(C(=O)NCCN2CCC(c3cccs3)CC2)c1 | 131.4
83 | O=C1COc2cccc(OCc3ccccn3)c2N1 | -1.975
84 | CCS(=O)(=O)CC(=O)Nc1cccc2c1CN(CC(C)C)C2 | -13.69
85 | O=C(CN1CCOC(Cn2cccn2)C1)Nc1ccncc1 (stereo not given) | -3.889
86 | CCNC(=O)[C@@H]1C[C@@H](N)CN1Cc1ccc2cccc(Cl)c2n1 | -2.31
87 | CCc1cnc(N)nc1NCCCn1nc(C)nc1C | 4.841
88 | CCN(C(=O)Nc1cccnc1OC)C1CC1 | -1.512
89 | COCc1nc(NC(C)c2c(C)n[nH]c2C)c2cnn(C)c2n1 (stereo not given) | 8.424
90 | CC(C)(NS(C)(=O)=O)c1nc(-c2ccc(F)c(F)c2)no1 | 108
91 | CN(C)c1ncccc1C(=O)N1CCN(C2=NCC(C)(C)S2)CC1 | -14.23
92 | O=C(CN1CCCC1COc1ccccc1)NCc1ccccn1 (stereo not given) | 90.25
93 | Cc1ccc2nc(CN3CCCCC3CCn3cccn3)cn2c1 (stereo not given) | 89.18
94 | Cc1ccc2c(c1)C(NC(=O)N(C)C)CC21CCN(CC2CC2)CC1.O=C(O)C(F)(F)F (stereo not given) | 116.9
95 | O=C(c1ccnnc1)N1CCC2(CC1)CCN(C(=O)c1cccnc1)C2 | 96.42
96 | Cc1cc(C(=O)NCC2(C(N)=O)CCOCC2)nn1C(C)(C)C | 9.321
97 | O=C(NCc1cccnc1)N1CCn2c(Cn3cccn3)cnc2C1 | 2.46
98 | COc1cccc2c1OCC(CNC(=O)COCC(F)(F)C(F)F)C2 (stereo not given) | -0.4399
99 | Cc1ccc(C(=O)N2C[C@@H]3CCN(c4cccnc4)C[C@@H]3C2)cn1.O=C(O)C(F)(F)F | 4.1
100 | Cc1cc(CN2CCN(C(=O)NCc3ccc(C)s3)CC2)no1 | 0.1424
